Source: PubChem BioAssay (National Center for Advancing Translational Sciences (NCATS))
Pf growth 48h = Primary qHTS for delayed death inhibitors of the malarial parasite plastid, 48 hour incubation; P. falciparum luciferase growth in erythrocytes, 48 h; 5.9% of 310,000 active; Potency, µM (doses to about 28.7 µM), without a hit: top-dose activity change, negative = inhibition, actives largely listed as inhibitors; further: potency means the concentration at half of the fitted maximal effect; on the % scale 0 is the no-effect control and ±100 the full control effect
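Growth was read as firefly luciferase luminescence after a 48 h, 37 C, 5% CO2 exposure of compounds to reporter-bearing P. falciparum cultures (0.1% parasitemia, 2% hematocrit final) in Albumax-supplemented RPMI 1640.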
Shiga toxin inh = A qHTS for Small Molecule Inhibitors of Shiga Toxin; Vero cells, Shiga toxin protein synthesis inhibition reporter; inhibition, % at 38.7 µM; 9.2% of 290,000 active; in the data active means inhibition mostly above about 28%, no sharp cut-off; inactive means mostly below about 43%; further: 0% is about no effect
AMA1-RON2 inh = qHTS for Inhibitors of AMA1-RON; Towards Development of Antimalarial Drug Lead: Primary Screen. Potency, µM (doses to about 58.2 µM), for inactives: at the top dose activity change, negative = inhibition, usual class: inhibitors. AID 720542, 2013. AlphaScreen AMA1-biotinylated RON2 peptide binding. 0.2% of 360,000 active. Plasmodium falciparum AMA1 (3D7) - RON2 peptide interaction;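 further: potency means the concentration at half of the fitted maximal effect; 0% = vehicle wells and -100% = peptide control; nearly all actives have a fitted effect of over 45% in size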
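AMA1 (3D7) with his tag at 25 nM final met compounds first, then biotinylated RON2 peptide at 25 nM; detection used donor plus acceptor beads, 10 µg/mL apiece, read by AlphaScreen after 30 min at room temperature.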
HCV inh = qHTS Assay for Inhibitors of Hepatitis C Virus (HCV); Huh7.5.1 HCVcc-Cre infection, luciferase reporter, 44 h; Potency, µM (highest dose often 41.8 µM), for the others: at the top dose activity change, negative = inhibition, hits mostly inhibitors; 3.4% of 340,000 active; further: potency means the concentration at half of the fitted maximal effect; on the % scale 0 is the no-effect control and ±100 the full control effect
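Luciferase read-out (15 sec integration) after a 15 min room-temperature substrate step quantifies HCVcc-Cre infection. Cells, 1,000 per well, had compound added 4 h post-plating, then virus at ~0.5 moi, and were cultured 44 h.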
CHX counter = Cycloheximide Counterscreen for Small Molecule Inhibitors of Shiga Toxin; max response, %; 12% of 300,000 active; cell reporter, cycloheximide protein synthesis inhibition counterscreen; in the data active means max response mostly above about 13%, no sharp cut-off; inactive means mostly below about 14%; further: read at 38.3 µM for the half of the compounds with a filed dose; 0% is about no effect
Pf growth 96h = Primary qHTS for delayed death inhibitors of the malarial parasite plastid, 96 hour incubation; P. falciparum luciferase reporter growth, 96 h; Potency, µM (top dose mostly 28.7 µM), for inactives: top-dose activity change, negative = inhibition, actives largely listed as inhibitors; 6.9% of 320,000 active; further: potency means the concentration at half of the fitted maximal effect; on the % scale 0 is the no-effect control and ±100 the full control effect
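Delayed-death screen, second-generation endpoint: infected erythrocytes, 2% hematocrit, 0.05% parasitemia final; 96 hours at 37 C, 5% CO2; luciferase detection reagent; luminescence decrease equals reduced growth.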
An asterisk follows results filed as active; u = inconclusive; x = not tested or not shown; + = active, no number; [ ] = another dose, or the depositor's remark. An excerpt weighted towards active compounds, which were near 21% of everything screened. Unless noted, the call rests on the fitted dose curve; in most records, active means well fitted curve in the direction sought with a large enough effect; inconclusive means small, poorly fitted or top-dose-only effect, or another doubt; inactive means no such curve, though single readings can be large; an effect the other way counts as inactive or inconclusive.

SMILES	Pf growth 48h	Shiga toxin inh	AMA1-RON2 inh	HCV inh	CHX counter	Pf growth 96h
O=C(c1ccc(Cl)c([N+](=O)[O-])c1)N1CCN(C(=O)c2ccco2)CC1	12%	-21	7%	8%	7	0%
Cc1ccc(/C=C/C(=O)c2ccc(C)cc2)cc1	76%	83*	1%	6%	68*	13%
O=C(NC(=S)NNS(=O)(=O)c1ccccc1)c1ccc([N+](=O)[O-])cc1	-9%	-17	85%	3%	-2	u
CC(C)(C)c1cc(C(F)(F)F)n2ncc(-c3ccccc3)c2n1	36%[5.75 µM]	9	-14%	u	9	u
CCCCCC(=O)O[C@]1(C(C)=O)CC[C@H]2[C@@H]3CCC4=CC(=O)CC[C@]4(C)[C@H]3CC[C@@]21C	1µM*	14	-7%	u	-2	0.83µM*
CCN(CC)c1ccc(S(=O)(=O)N2CCCCC2)cc1NC(=O)CSCc1c(C)noc1C	x	x	1%	u	x	x
COc1ccc(-c2cc3cc(OC)c(OC)cc3cn2)cc1OC	x	x	1%	-47%	x	x
O=C(NCC(=O)N1CCOCC1)c1ccc(Br)cc1	27%	20	-2%	17%	10	-1%
O=C(c1ccccc1)c1c[nH]c2cc3c(cc2c1=O)OCCO3	46%	45*	-16%	-4%	17*	15µM*
COC(=O)C1C=CC(OC2OC(COC(C)=O)C(OC(C)=O)C(OC(C)=O)C2OC(C)=O)n2c(=O)n(-c3ccccc3)c(=O)n21 (stereo unspecified)	x	x	-9%	10µM*	x	x
N#Cc1cc2c(nc1SCc1ccccc1)CCCCC2	-17%	56	54%	-7%	9	u
Cc1ncsc1CCOC(=O)C1C2CC3CC(C2)CC1C3 (stereo unspecified)	u	-4	14%	11%	-2	13µM*
O=C(Nc1ccccc1C(F)(F)F)c1ccccn1	8%	40	69%	30%	32*	-9%
CCCN1CCN(CCCNC(=O)C(CC)n2nc(C)n3c(cc4occc43)c2=O)CC1 (stereo unspecified)	1%	-8	-1%	-12%	-2	u
COc1cccc(NC(=O)c2ccc3c(c2)CCN3S(C)(=O)=O)c1	14%	50*	3%	u	17*	221%
Cc1ccc(NC(=S)c2ccc(N(C)C)cc2)cc1	71%	78*	-1%	2%	53*	50%
O=C(Cc1ccc(NC(=O)C2CCCN(C(=O)CCc3ccccc3)C2)cc1)Nc1cccc(C(=O)N2CCCC2)c1 (stereo unspecified)	x	x	-4%	-22%[8.37 µM]	x	x
Cc1cc(C(=O)COC(=O)CNC(=O)c2ccccc2)c(C)n1CC1CCCO1 (stereo unspecified)	330%	134*	6%	1%	26*	243%
CCOC(=O)c1c(C)[nH]c(C(=O)COC(=O)/C=C/c2ccc(OCC#N)c(OC)c2)c1C	-4%	-16	-7%	20%	-3	-20%[5.75 µM]
CCCCNC(=O)CCC(=O)Nc1ccc2nc(N3CCC(C)CC3)cc(C)c2c1	-5%	55*	6%	u	30*	u
CCCCOc1ccc(C(=S)N2CCC(C(N)=O)CC2)cc1	258%	105*	-11%	6%	38*	302%
O=C(CCC1CCN(C(=O)c2ccco2)CC1)NCc1ccc(F)cc1	-17%	-10	6%	9%	-1	u
Cc1cc(NC(=O)c2ccc3c(c2)OCCO3)ccc1NC(=O)c1cc2ccccc2o1	21%	71*	-2%	11µM*	16*	u
CC(=O)Nc1cccc(-c2nc3ccccc3s2)c1	118%	98*	-1%	-30%	36*	u
COc1ccc(CCNC(=O)C2(C)CCC(=O)N2Cc2ccc(C)cc2)cc1OC (stereo unspecified)	-9%	6	-6%	-6%	-2	u
SMILES	Pf growth 48h	Shiga toxin inh	AMA1-RON2 inh	HCV inh	CHX counter	Pf growth 96h
O=C(NCC1CCCO1)c1cccc2ccccc12 (stereo unspecified)	8%	-6	6%	10%	-3	u
CCOc1ccc(N/C(C)=C\C(=O)c2ccc3c(c2)OCCO3)cc1	u	86*	-19%	-10%	50*	22%
O=P(c1ccccc1)(c1ccccc1)c1nc(-c2ccccc2)oc1NCc1ccccc1	5.9µM*	23	-23%	6%	13	9.3µM*
O=C(Nc1ccccc1-c1nnc(SCc2ccc(Cl)cc2Cl)o1)c1ccccc1	-3%	-13	-3%	u	-3	2.3µM*
COCCCn1c(SCC(=O)Nc2ccc(C(=O)OC)cc2)nc2ccccc2c1=O	8.3µM*	-6	u	-13%	7	u
COc1ccc(CCNC(=O)c2cc3c(=O)n4ccccc4nc3n(C3CCCCC3)c2=N)cc1OC	u	-12	-1%	-14%	-11	10µM*
CN(Cc1ccccc1)Cc1nc2c([nH]1)c(=O)[nH]c(=O)n2C	22%	9	81%	9%	-1	10µM*
CCc1cc(C(=O)N2CCN(C(=O)c3ccccc3)CC2)sc1C	u	x	-8%	u	x	u
O=C(CSc1ccc(-c2nc3ccccc3[nH]2)cn1)N1CCN(C(=O)c2ccco2)CC1	13µM*	11	-1%	-26%	2	1%
COc1cc(C(=O)Nc2nc(-c3ccc(Cl)cc3)c(C)s2)ccc1OCC(=O)Nc1ccc(F)cc1	u	-2	4%	u	0	4.1µM*
CN(CC1CCCN(CCc2cccc(C(F)(F)F)c2)C1)C(=O)c1ccco1 (stereo unspecified)	-5%	-34	3%	-6%	1	31%
Cc1nn(C)c(C(=O)N/N=C/c2cccc(Oc3ccccc3)c2)c1Br	-6%	7	5%	6%	-2	11%
CCC(C(=O)NCc1ccncc1)c1ccccc1 (stereo unspecified)	21%	-15	-4%	12%	1	10µM*
CCC(C)OC(=O)c1[nH]c2c(c1C)C(=O)CC(c1ccc(N(C)C)cc1)C2 (stereo unspecified)	u	57*	-15%	u	41*	4%
COc1ccccc1/C=N/N1C(=O)C2C3C=CC(CC3)C2C1=O (stereo unspecified)	u	35	-4%	-11%	13	-17%
O=C(Nc1ncccc1O)c1ccc(Cl)c(S(=O)(=O)N2CCCC2)c1	x	x	67%	x	x	x
Cc1nn(-c2ccccc2)c2sc(C(=O)N3CCc4ccccc4C3)cc12	-12%	-3	-11%	u	-1	u
Cc1ccc(N2C(N)=C(C#N)C(c3cc(CN4CCOCC4)cs3)C3=C2CC(C)(C)CC3=O)cc1 (stereo unspecified)	u	30	-2%	u	-2	-7%
CC(=O)c1ccc(OC(=O)Oc2ccc(C(C)=O)cc2)cc1	x	x	-1%	23%	x	x
COc1ccc(C2c3cc(OC)c(OC)cc3CC3C(=O)OCC32)cc1OC (stereo unspecified)	x	x	-10%	9%	x	x
Cn1nc(C(=O)NNC(=O)Cc2ccc(S(=O)(=O)N3CCOCC3)s2)c2ccccc2c1=O	x	x	46%	6%	x	x
